# Data: PubChem BioAssay AID1835 (Johns Hopkins Ion Channel Center, 2009)
# The whole screen tested about 2,400 compounds, of which about 750 (31%) were called active. The list shows a part of the results. Unmarked numbers belong to inactive results.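 Rule for the calls: active = median signal gain over dofetilide-blocked control wells reaching their mean plus 3 SD, so readout 1 at least 0; inactive = the rest.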
# Biological target: Voltage-gated inwardly rectifying potassium channel KCNH2 (Homo sapiens) (UniProt Q12809)
# Sequence (Q12809 whole entry, looked up): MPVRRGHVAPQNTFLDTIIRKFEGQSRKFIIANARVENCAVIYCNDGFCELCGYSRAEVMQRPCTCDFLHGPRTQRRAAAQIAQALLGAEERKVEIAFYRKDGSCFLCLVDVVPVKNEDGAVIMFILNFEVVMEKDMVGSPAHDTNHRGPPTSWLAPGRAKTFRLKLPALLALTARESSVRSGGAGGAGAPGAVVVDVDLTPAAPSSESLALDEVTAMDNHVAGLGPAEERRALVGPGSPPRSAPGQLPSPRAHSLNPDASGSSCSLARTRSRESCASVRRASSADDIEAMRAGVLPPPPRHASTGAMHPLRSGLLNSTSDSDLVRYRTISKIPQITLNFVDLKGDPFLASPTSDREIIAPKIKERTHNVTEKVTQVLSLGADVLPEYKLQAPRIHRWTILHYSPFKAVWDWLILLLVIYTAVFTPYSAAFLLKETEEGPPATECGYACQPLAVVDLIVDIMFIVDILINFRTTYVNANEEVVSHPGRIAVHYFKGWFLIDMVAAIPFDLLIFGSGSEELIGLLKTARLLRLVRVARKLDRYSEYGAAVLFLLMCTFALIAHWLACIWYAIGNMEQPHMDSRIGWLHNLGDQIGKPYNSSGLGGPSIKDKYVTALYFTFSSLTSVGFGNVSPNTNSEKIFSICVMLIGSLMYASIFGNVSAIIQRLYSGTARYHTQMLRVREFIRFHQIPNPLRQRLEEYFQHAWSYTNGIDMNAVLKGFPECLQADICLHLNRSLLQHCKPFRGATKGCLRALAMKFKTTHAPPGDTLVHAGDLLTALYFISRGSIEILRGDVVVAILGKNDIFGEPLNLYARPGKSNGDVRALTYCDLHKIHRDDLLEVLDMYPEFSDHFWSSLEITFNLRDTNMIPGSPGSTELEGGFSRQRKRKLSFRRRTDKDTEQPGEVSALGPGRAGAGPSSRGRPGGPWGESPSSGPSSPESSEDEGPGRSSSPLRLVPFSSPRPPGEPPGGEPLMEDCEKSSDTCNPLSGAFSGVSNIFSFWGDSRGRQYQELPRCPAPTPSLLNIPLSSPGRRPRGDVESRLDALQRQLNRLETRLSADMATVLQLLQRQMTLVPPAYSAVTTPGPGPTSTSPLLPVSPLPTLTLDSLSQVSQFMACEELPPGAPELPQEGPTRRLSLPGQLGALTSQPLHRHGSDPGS
# Experiment: modulators restoring hERG flux under dofetilide – cell-based, thallium flux, duplicate retest, dofetilide IC70, confirmation (AID 1835)
# Conditions: hERG cell line, FluxOR thallium flux, dofetilide-blocked; at 10 µM; active compounds read high
row,Compound,"activity increase over dofetilide control, less the hit threshold"
1,COc1ccc(-n2c(O)c(/C=C3\C=Nc4ccccc43)c(=O)[nH]c2=O)cc1,21% (active)
2,COc1cc(OC)cc(C(=O)NC(=S)N(Cc2ccccc2)C(C)C)c1,30% (active)
3,Oc1c(N=NC(=S)Nc2ccccc2F)c2ccccc2n1Cc1cccc(Cl)c1,-1%
4,COc1ccc(C(=O)Nc2ccc(-n3nncc3C(C)(C)C)cc2)cc1,-4%
5,Cc1cc2c(cc(C(=O)OC(C(=O)NCc3ccco3)C(C)C)n2C)o1 (stereo unspecified),2% (active)
6,Cc1ccc(S(=O)(=O)c2nnn3c2nc(N2CCOCC2)c2ccccc23)c(C)c1,-14%
7,O=C(O)C1CCN1C1CCCCC1 (stereo unspecified),-16%
8,CSc1cccc(NC(=O)CN2C(=O)c3ccccc3S2(=O)=O)c1,-19%
9,Cc1ccc(-n2c(=S)[nH]c3sc4c(c3c2=O)CCC4)cc1,-1%
10,CC1CCc2c(sc(NS(=O)(=O)c3ccccc3)c2C(=O)OC(C)C)C1 (stereo unspecified),7% (active)
11,CC(=O)n1nc(-c2ccncc2)nc1SCC(=O)Nc1cccc(Cl)c1,-10%
12,O=C(NC(=S)NCc1ccccc1)c1ccc(Br)o1,91% (active)
13,CN1CCN(c2ccc(NC(=O)c3ccc(Br)o3)cc2)CC1,-2%
14,O=C(NC(=S)Nc1ccccc1)c1csnn1,88% (active)
15,CCc1ccc(NC(=O)C(=O)NNC(=O)COc2cccc(OC)c2)cc1,14% (active)
16,Cc1sc2ncnc(SCC(=O)NC(=O)c3cccn3C)c2c1C,2% (active)
17,CCCC(=O)NC(=S)Nc1nc(-c2ccc(OC)cc2)cs1,-11%
18,Cc1c(C)n(CCN(C)C)c2ccc(C(=O)OCCN(C)C)cc12,-7%
19,COc1ccc(OC)c(NC(=S)NC(=O)c2ccc(Br)o2)c1,0% (active)
20,CCN1CCN(CCNC(=O)CCCn2nc(C)c3c(C)n(-c4ccc(C)cc4)nc3c2=O)CC1,-8%
21,O=C1OCCC1Sc1nc2ccccc2c(=O)n1Cc1ccc(F)cc1 (stereo unspecified),9% (active)
22,NC(=O)c1nsc(C(=O)N(CC(=O)NCc2ccccc2)c2ccc(F)cc2)c1N,-22%

row,Compound,"activity increase over dofetilide control, less the hit threshold"
1,COc1cccc(/C=N/Nc2nc3ccccc3[nH]2)c1O,-4%
2,Cc1c(Cl)c([N+](=O)[O-])nn1CC(=O)NCC(C)C,-20%
3,CCOc1ccc(N=Nc2cc(C(C)C)ccc2O)cc1,-9%
4,Cc1c(C(=O)N/N=C/c2ccccn2)nnn1-c1nonc1N,-14%
5,CCOC(=O)c1c(/N=C/C2=C(O)CCCC2=O)sc2c1CCCC2,-14%
6,Cn1c(=S)[nH]c2scc(-c3cccs3)c2c1=O,60% (active)
7,O=C(N=C1SC2CS(=O)(=O)CC2N1c1cccc(Cl)c1Cl)C1CCCO1 (stereo unspecified),-15%
8,Cc1cc(C)c2nc(NC(=O)CN3C(=O)NC4(CCCC4)C3=O)sc2c1,-10%
9,Oc1c(Br)cc(Cl)cc1C=Nc1ccccc1Br,9% (active)
10,CCOc1ccc(N(CC)C(=O)COc2cc(=O)n(C)c3ccccc23)cc1,1% (active)
11,COc1ccccc1C(=O)NNC(=O)C(=O)Nc1ccc(C)cc1,77% (active)
12,Oc1c(Cl)cc(CN2CCCCC2)c2cccnc12,-6%
13,Oc1c(Cl)cc(Cl)cc1/C=N/c1nccs1,-11%
14,N#C/C(=C\c1ccc(-c2ccccc2Cl)o1)C(=O)Nc1nc2ccccc2s1,-6%
15,COc1ccc(S(=O)(=O)n2nc(C)c(S(=O)(=O)N3CCOCC3)c2C)cc1OC,-10%
16,Cc1ccc(C(=C2C3C=CC2C2C(=O)NC(=O)C32)c2ccc(C)cc2)cc1 (stereo unspecified),-15%
17,CCCN1CCN(CCCNC(=O)Cn2nc(C)n3c(cc4cc(OC)ccc43)c2=O)CC1,-13%
18,CCCCOC(=S)NC(=O)c1sc2ccccc2c1Cl,86% (active)
19,CC1CCN(C(=S)NC(=O)c2cccc([N+](=O)[O-])c2)CC1,15% (active)
20,CCCCCCCC/C=C\CCCCCCCC(=O)O,22% (active)
21,COc1ccc(C(=O)NC(=S)NCCO)cc1Br,-17%
22,O=C(NCCCN1CCCC1=O)c1ccc(OC(F)(F)F)cc1,-18%

row,Compound,"activity increase over dofetilide control, less the hit threshold"
1,O=C1CC(C(=O)N2CCOCC2)C2(CCCCC2)O1 (stereo unspecified),-19%
2,S=C(N/N=C/c1ccc(Cl)cc1)N1CCOCC1,-47%
3,CC(C)Cc1nnc(NC(=O)Cc2ccccc2[N+](=O)[O-])s1,-5%
4,CC(C)COn1c(=S)[nH]c2ccccc2c1=O,18% (active)
5,COc1cc(/C=C/C(=O)O)ccc1OS(=O)(=O)c1cc(C)ccc1C,-26%
6,CN(CC(=O)Nc1nc2ccccc2s1)S(=O)(=O)c1ccc(Cl)cc1,-17%
7,CCOc1ccc(/C=C2\CCc3ccccc3C2=O)cc1,-13%
8,Cc1nc(-c2nc(-c3c(C(=O)NNC(=O)c4ccc(Cl)cc4)noc3C)cs2)cs1,-17%
9,CCOC(=O)NC(=O)/C(C#N)=N\Nc1ccc(Cl)cc1,-17%
10,Cc1ccc(NC(=O)COc2cccnc2[N+](=O)[O-])cc1S(=O)(=O)N1CCOCC1,-24%
11,O=C(NC1CCCC1)C(c1ccncc1)N(C(=O)Cn1nnc(-c2ccccc2F)n1)c1cccc(F)c1 (stereo unspecified),-14%
12,CCOC(=O)Cn1cc(C=O)c2ccccc21,-17%
13,O=C(NC(=S)Nc1nc(-c2cccc([N+](=O)[O-])c2)cs1)c1ccccc1Cl,-1%
14,COc1ccc(C(=O)CNc2ccccc2C#N)cc1,-11%
15,O=C(NC(C(=O)c1ccccc1)n1cnccc1=O)c1ccccc1 (stereo unspecified),-3%
16,Cc1ccc(CNS(=O)(=O)c2ccc(C(F)(F)F)cc2)n1C,-18%
17,CCOc1cc(N2CCOCC2)c(OCC)cc1NC(=O)Cc1ccccc1,-2%
18,CCOc1ccc(C(=O)NC(=S)N(Cc2ccccc2)Cc2ccccc2)cc1,73% (active)
19,S=c1[nH]nc(-c2ccccn2)n1/N=C/c1ccc(-c2ccccc2Br)o1,-16%
20,CCc1ccc(/C=N/NC(=O)c2nnn(-c3nonc3N)c2C(C)C)cc1,-22%
21,Cc1ccc(Cc2c[nH]c(=S)s2)cc1,44% (active)
22,Clc1cccc(-c2ccc(C=Nc3ccc(N4CCOCC4)cc3)o2)c1Cl,-12%

row,Compound,"activity increase over dofetilide control, less the hit threshold"
1,Cc1ccc(NC(=O)CN2C(=O)S/C(=C\c3ccc(-c4cccc(C(=O)O)c4C)o3)C2=O)cc1,25% (active)
2,CC(=O)c1c(N2CCCC2)[nH]c(-c2ccccc2)nc1=S,-1%
3,CCCCC(=O)Nc1cccc(C(=O)Nc2ccccc2C(=O)O)c1,-3%
4,Cn1c(CNC(=O)c2ccccc2F)nnc1SCc1nc2ccccc2c(=O)[nH]1,-9%
5,CCN(CC)S(=O)(=O)c1ccc2[nH]c(=O)cc(C(=O)Nc3cccc(C(C)=O)c3)c2c1,-4%
6,COc1ccc(S(=O)(=O)Nc2ccc(O)c3ccccc23)cc1,-21%
7,COCCCNC(=O)CC(NS(=O)(=O)c1ccc(F)cc1)c1ccc(OC)cc1 (stereo unspecified),-1%
8,COc1ccc(NC(=O)N2CCN(c3ccc([N+](=O)[O-])cc3)CC2)cc1OC,-14%
9,CCOc1ccc(C(=O)N(CN2CCCC2=O)c2ccc(C)cc2)cc1,10% (active)
10,Cc1ccccc1NC(=O)CN1C(=O)S/C(=C\c2ccc(-c3cccc(C(=O)O)c3C)o2)C1=O,19% (active)
11,CCn1cc(C(=O)NCCN(C)C)c(=O)c2cc(F)c(N3CCN(C)CC3)cc21,-17%
12,CCc1ccc(/C=c2\s/c(=C\C(=O)C(C)(C)C)[nH]c2=O)cc1,-6%
13,O=C(NC(=S)N1CCCc2ccccc21)c1ccccc1,-18%
14,Cc1ccccc1-n1c(SCC(=O)N(C)C2CCS(=O)(=O)C2)nnc1-c1ccncc1 (stereo unspecified),-8%
15,Cc1[nH]n2c(=O)cc(C(C)(C)C)nc2c1-c1ccccc1,14% (active)
16,CCOC(=O)N1CCN(C(=O)CCn2c(=S)[nH]c3ccsc3c2=O)CC1,-6%
17,Cc1cc(NC(=O)CSc2nnc(Nc3ccccc3)s2)no1,-11%
18,CC1CCCCC1NC(=S)NC(=O)c1sc2ccccc2c1Cl (stereo unspecified),5% (active)
19,CCNC(=S)Nc1scc(-c2ccccc2)c1C(=O)OCC,5% (active)
20,O=S(=O)(NC(=S)NC1CCCCC1)c1ccc(Br)cc1,12% (active)
21,COc1cccc(NC(=O)c2nn(-c3ccc(OC)cc3OC)c(=O)c3ccccc23)c1,-8%
22,COc1cc2c(cc1OC)CN(C(=O)c1ccc3nc[nH]c3c1)CC2,-2%

row,Compound,"activity increase over dofetilide control, less the hit threshold"
1,Cc1ccc2oc3c(c(=O)c2c1)C(c1cccs1)N(CCCN(C)C)C3=O (stereo unspecified),11% (active)
2,CCCCOC(=O)c1ccc(NC(=S)NC(=O)c2c(Cl)cnn2C)cc1,-11%
3,CCOC(=O)c1[nH]cnc1C(=O)Nc1ccc([N+](=O)[O-])cc1,-13%
4,CC(C)(C)c1ccc(C(=O)NC(=S)N2CCCCCC2)cc1,16% (active)
5,O=C(/C=C/c1ccccc1)Nc1ccc(C(=O)N2CCCCC2)cc1,-14%
6,O=C(COc1ccc(Cl)cc1)NNC(=O)C(=O)NC1CCCCC1,-9%
7,S=c1[nH]nc(-c2cccs2)n1/N=C/c1c(Cl)cccc1Cl,4% (active)
8,CC(C)OC(=O)N(C)c1ccc(C(O)(C(F)(F)F)C(F)(F)F)cc1,-8%
9,Cc1onc(C(=O)N2CCC(C(N)=O)CC2)c1-c1ccccc1Cl,-17%
10,COc1ccc(N2CCN(C(=O)c3ccc(-c4ccccc4)cc3)CC2)cc1,-18%
11,O=C(CN1CCCCCCC1)Nc1cccc(Cl)c1Cl,-14%
12,Cn1ncc2c(NNC(=O)c3ccc(O)cc3)ncnc21,-15%
13,COc1ccc(OCC(=O)NNC(=O)C(=O)Nc2ccc(C)cc2)cc1,-11%
14,O=C(NCC(c1cccs1)N1CCOCC1)c1cc(S(=O)(=O)N2CCOCC2)ccc1F (stereo unspecified),-22%
15,COc1cccc(C=Nc2cc(C)cc(C)c2)c1O,3% (active)
16,N#Cc1ccc(-c2ccc(OCC(=O)Nc3cccnc3)cc2)cc1,-10%
17,CCCCC1(O)CC(C(F)(F)F)=NN1C(=O)COc1ccccc1 (stereo unspecified),4% (active)
18,O=C(NC(=S)Nc1ccccc1N1CCCC1)c1ccccc1Br,-2%
